Compound activity as filed in PubChem BioAssay.
The sample as a whole holds a higher share of hits than the screen did.
ST2 inh: inhibitors of human ST2 (IL1RL1) binding to IL-33, primary screen, biochemical, AlphaLISA; Interleukin-1 receptor-like 1 (Homo sapiens), Q01638; 78,000 compounds, 2.3% hits; AlphaLISA ST2-Fc/biotin-IL-33 interaction, 1 h; inhibition, % for hits at 17 µM; in the data active = inhibition above about 30%
Target sequence (Q01638 whole entry, looked up): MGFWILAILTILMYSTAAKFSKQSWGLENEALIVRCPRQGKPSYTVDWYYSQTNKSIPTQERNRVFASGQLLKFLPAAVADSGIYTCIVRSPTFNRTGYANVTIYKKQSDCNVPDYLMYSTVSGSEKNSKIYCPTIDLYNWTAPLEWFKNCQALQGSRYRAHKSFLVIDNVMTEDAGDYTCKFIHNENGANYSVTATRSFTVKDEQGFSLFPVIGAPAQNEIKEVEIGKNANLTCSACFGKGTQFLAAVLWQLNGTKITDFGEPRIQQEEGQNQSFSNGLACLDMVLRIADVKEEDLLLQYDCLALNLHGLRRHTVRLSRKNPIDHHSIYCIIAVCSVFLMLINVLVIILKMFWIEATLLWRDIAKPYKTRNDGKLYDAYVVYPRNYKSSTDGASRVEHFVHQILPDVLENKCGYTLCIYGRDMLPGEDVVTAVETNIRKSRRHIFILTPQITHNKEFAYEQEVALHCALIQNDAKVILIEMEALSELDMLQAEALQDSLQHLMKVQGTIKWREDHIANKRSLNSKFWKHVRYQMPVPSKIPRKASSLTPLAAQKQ
An asterisk follows results filed as active; i = inactive.

SMILES	ST2 inh
CC(C)(C)c1ccc(C(=O)Nc2ccc3c(c2)OCO3)cc1	i
O=C(Nc1ccccc1Cl)c1cc2ccccc2oc1=O	i
CC(=O)c1ccc(N2CN=c3s/c(=C\c4cccnc4)c(=O)n3C2)cc1	i
O=C1C(=C(O)c2ccccc2)NS(=O)(=O)c2ccccc21	i
O=c1cc(-c2ccc(O)cc2)oc2ccccc12	i
COCCNC(=O)C1CCCN(C2CCN(c3ncccc3C(=O)O)CC2)C1 (configuration not stated)	i
CCOc1ccccc1/C=C1/SC(=O)NC1=O	i
O=C(CSc1nnc2sc3ccccc3n12)Nc1cc(Cl)ccc1Cl	i
COc1cccc(/C=C2/SC(=Nc3ccccc3Cl)NC2=O)c1OC	31%*
O=C1NC(C(=O)NCc2cccnc2N2CCCCCCC2)CO1 (configuration not stated)	i
CC(C)(C)c1ccc(C(=O)N2CCN(c3ccc([N+](=O)[O-])c(NCc4ccco4)c3)CC2)cc1	31%*
COc1ccccc1/C=C/C1=NC(=C\c2cccc(Cl)c2)/C(=O)O1	34%*
CNC(=O)c1ccc(C2CCCN2Cc2cc3cc(OC)ccc3[nH]c2=O)s1 (configuration not stated)	i
Cc1nn(C(=O)c2cccnc2)c(C)c1Sc1ccc(Br)cc1	i
CNc1ccc(-c2noc([C@@H]3CCCN3Cc3ccc(Cl)cc3)n2)cn1	i
O=C(C[C@@H]1CCNC[C@@H]1Cc1cc(-c2ccccc2)on1)NCc1ccccc1	i
COc1cc(CN2CCCCCC2)c([N+](=O)[O-])cc1OC	i
O=C(Nc1ccccc1F)c1ccccc1Br	i
O=C(NC1CCCCC1)N1Cc2[nH]cnc2C[C@H]1c1nc(-c2ccc3ccccc3c2)no1	i
COc1ccccc1N1CCN([C@H]2[C@@H]3OC[C@@H](O3)[C@@H](NCc3cnc4ccccc4c3)[C@@H]2O)CC1	30%*
Clc1ccc2c(c1)C1CC(c3ccccc3)=NN1CO2 (configuration not stated)	i
Cc1ccc(Cl)cc1NC(=O)c1ccccc1C(=O)Nc1cc(Cl)ccc1C	i
COc1ccc(N2CCN(S(=O)(=O)c3ccc(OC)cc3)CC2)cc1	i
O=C(/C=C1\Sc2ccccc2NC1=O)NCc1ccc2c(c1)OCO2	i
CCN1CCCC1CNC(=O)C1(O)c2ccccc2NC(=O)N1c1ccccc1 (configuration not stated)	i
SMILES	ST2 inh
N#CC1=C(N)Oc2cc(O)c(Cl)cc2C1c1ccc(F)cc1 (configuration not stated)	i
O=C(c1ccncc1)N1CCC(C(=O)N2C[C@@H]3[C@H](C2)[C@H]2CC[C@@H]3O2)CC1	i
Cc1ccc(/C=C(\C#N)c2nc(-c3ccc([N+](=O)[O-])cc3)cs2)cc1	i
CN(Cc1cc(-c2ccncc2)no1)c1nccc(CCC(F)(F)F)n1	i
CCN(CC)S(=O)(=O)c1ccc(C(=O)N2CCN=C2SCc2ccccc2)cc1	i
COc1ccc(-c2nc3ccccn3c2CN2CCNC(C(=O)O)C2)cc1 (configuration not stated)	i
Cc1cccc(C)c1NC(=O)c1ccc(C(=O)Nc2c(C)cccc2C)nc1	i
COC(=O)Cc1cnc(NC(=O)CN2CCCCC2c2cccnc2)s1 (configuration not stated)	i
CCOc1ccc(C2=C/C(=C/c3ccccc3OC)C(=O)O2)cc1	46%*
O=C(Nc1cc(-c2nc3ccccc3s2)ccc1Cl)c1ccco1	39%*
COc1ccc(S(=O)(=O)NC[C@H]2O[C@@H](CO)[C@@H](O)[C@H]2N2CCN(c3ccccc3OC)CC2)cc1	i
O=C1CC(NCc2ccc3c(c2)OCO3)C(=O)N1c1ccccc1 (configuration not stated)	i
Cc1ccc(-c2csc(/C(C#N)=C/c3ccccc3[N+](=O)[O-])n2)c(C)c1	57%*
Cc1c(Cl)c([N+](=O)[O-])nn1CCCC(=O)Nc1cccc(C(F)(F)F)c1	i
COC(=O)c1sc2ccccc2c1NC(=O)c1cccc(Br)c1	i
COc1ccccc1-n1cc2c([N+](=O)[O-])cc([N+](=O)[O-])cc2n1	35%*
COc1cccc(CC(=O)NCc2cnn3ccccc23)c1	33%*
CC1=CC(C)(C)N(C(=O)CN2C(=O)c3cccc([N+](=O)[O-])c3C2=O)c2ccccc21	32%*
COc1ccc(C(=O)Nc2ccc(N3CCCC3)cc2)cc1	59%*
O=C(CSCc1ccc(Cl)cc1)Nc1ccccc1F	i
CN(C)c1ncc(CN2CCC(Cn3cc(CO)nn3)CC2)s1	i
COc1ccc(-c2c3c(=O)n(C)c(=O)n(C)c3c3cccnn23)cc1	i
CC1=C(C(=O)OCc2ccccc2)C(c2ccc(O)cc2)n2nnnc2N1 (configuration not stated)	i
CCCCN(C)S(=O)(=O)c1ccc(C(=O)Nc2nnc(CC)o2)cc1	i
CN(C)c1ccc(CN2CCc3c([nH]c4ccccc34)C2)cc1	32%*
SMILES	ST2 inh
CN(CCCNC(=O)Cn1nc(-c2ccccc2)ccc1=O)Cc1ccccc1	i
c1ccc(-c2nnc(-c3cccnc3)o2)cc1	i
CC(C)CN(CC(C)C)S(=O)(=O)c1cccs1	i
COc1ccccc1N1CCN([C@@H]2[C@H](O)[C@H](CO)O[C@@H]2CNS(=O)(=O)c2cccs2)CC1	i
CC1=NN(c2ccccc2)C(=O)/C1=C/c1ccc(O)c(Cl)c1	i
CN1C[C@@H](NC(=O)CC(C)(C)CC(=O)O)C[C@H]1c1nc(-c2ccccn2)no1	i
COc1ccc(S(=O)(=O)Nc2ccccc2Br)cc1OC	i
C[C@@H](Cc1ccccc1)NC(=O)c1ccccc1Cl	i
OC1CCCN(Cc2cccc(F)c2)C1 (configuration not stated)	i
OCC1CCCN(Cc2ccc3c(c2)Cc2ccccc2-3)C1 (configuration not stated)	98%*
CCOC(=O)c1c(C)n(CCc2ccc(OC)c(OC)c2)c2ccc(OC)cc12	i
O=C1C2[C@H](C(=O)N1c1ccccc1Cl)C1c3ccccc3C2(C(=O)O)c2ccccc21 (some centres not stated)	i
Cn1c(=O)[nH]c(=O)c2c1nc1oc(-c3ccc(Cl)cc3)cn12	i
CCN1CCN(C(=O)CCC2CCN(CC3=CC[C@H]4C[C@@H]3C4(C)C)CC2)CC1	i
O=C1c2cccc([N+](=O)[O-])c2C(=O)N1c1nc(-c2ccccc2)cs1	i
CC(C)c1cc(CN2CCN(Cc3ccsc3)C(CCO)C2)[nH]n1 (configuration not stated)	i
COc1ccc(OCCOc2cccc(C=O)c2)cc1	i
CCN1/C(=C2\C(=O)N(c3ccc(Cl)cc3)N=C2C)C=Cc2ccccc21	i
CCCCOc1ccc(/C=c2\sc3nc(-c4cccs4)nn3c2=O)cc1OC	i
CCN(CC)CCNC(=O)C1(O)c2ccccc2NC(=O)N1c1ccccc1 (configuration not stated)	i
CC(=O)c1[nH]c(C)c(C(=O)N2CC[C@@H](c3sccc3C)[C@H](O)C2)c1C	i
CC(=O)c1ccc(NC(=O)O[C@@H]2CO[C@H]3[C@@H]2OC[C@@H]3NC(=S)Nc2ccccc2)cc1	41%*
Cc1cccc(N2CCN(c3ncnc4c3cnn4-c3ccccc3)CC2)c1C	i
CCC(C(=O)Nc1ccc(Nc2nc(C)cc(Nc3ccc(C)cc3)n2)cc1)c1ccccc1 (configuration not stated)	36%*
